PubChem BioAssay (NCATS)
Records with an inconclusive call do not appear. Calls of active or inactive are those of the source. Calls follow the shape of the dose curve; as a rule, active = well fitted curve in the direction sought with a large enough effect; inconclusive = small, poorly fitted or top-dose-only effect, or another doubt; inactive = no such curve, though single readings can be large; an effect the other way counts as inactive or inconclusive. Where a SMILES comes first, the peptide text is derived from it.

Key:
[1] = qHTS of pediatric cancer cell lines to identify multiple opportunities for drug repurposing: Primary screen for RD cells (AID 1347104); settings: RD rhabdomyosarcoma viability, CellTiter-Glo luminescence, 48 h; series mostly up to 46 µM; also: nearly all actives have a fitted effect of over 55% in size
In short: (§1)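 Luminescence from CellTiter-Glo served as readout of metabolically active cells after 48 h compound exposure. Titrations: MIPE 11-point, from 0.78 nM; NPC 8-point, from 0.59 nM (final). Concentration-response curves came straight from the primary screen.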

[2] = qHTS of pediatric cancer cell lines to identify multiple opportunities for drug repurposing: Primary screen for MG 63 (6-TG R) cells (AID 1347105); settings: MG 63 (6-TG R) viability, CellTiter-Glo, 48 h; series mostly up to 46 µM; also: nearly all actives have a fitted effect of over 50% in size
In short: as §1

[3] = qHTS of pediatric cancer cell lines to identify multiple opportunities for drug repurposing: Primary screen for control Hh wild type fibroblast cells (AID 1347106); settings: Hh wild-type fibroblast viability, CellTiter-Glo luminescence, 48 h; series mostly up to 46 µM;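 also: a drop in luminescence marks cytotoxicity and a rise apparent proliferation; nearly all actives have a fitted effect of over 55% in size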
In short: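 Viability after 48 h compound treatment at 37C, 500-1,000 cells/well, read as ATP luminescence with CellTiter-Glo. Primary screens used 11-point (MIPE, 0.78 nM-46 µM) or 8-point (NPC, 0.59 nM-46 µM) final concentrations; follow-up screens used 11-point dilutions.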

[4] = qHTS of pediatric cancer cell lines to identify multiple opportunities for drug repurposing: Primary screen for Rh30 cells (AID 1347107); settings: Rh30 rhabdomyosarcoma viability, CellTiter-Glo luminescence, 48 h; series mostly up to 46 µM; also: nearly all actives have a fitted effect of over 75% in size
In short: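 Cells (500-1,000/well) rested 5 h, then received compounds for 48 h; metabolically active cells were measured by CellTiter-Glo luminescence. Final concentrations spanned up to 46 µM (MIPE, 11-point) or 0.59 nM-46 µM (NPC, 8-point) in primary screens, 11-point in follow-ups.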

[5] = qHTS of pediatric cancer cell lines to identify multiple opportunities for drug repurposing: Primary screen for Rh41 cells (AID 1347108); settings: Rh41 rhabdomyosarcoma viability, CellTiter-Glo luminescence, 48 h; series mostly up to 46 µM;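 also: luminescence drop marks cytotoxic hits; nearly all actives have a fitted effect of over 70% in size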
In short: as §1

Measured: Potency

NS(=O)(=O)c1ccc(N2CCCCS2(=O)=O)cc1
inactive: all assays above

Cc1oc(-c2ccccc2)nc1CCC(=O)c1ccc(CC2SC(=O)NC2=O)cc1 (stereo not given)
inactive: all assays above

Cc1ccc(O)cc1
inactive: all assays above

CC(=O)CC/C=C(\C)CC/C=C(\C)CC/C=C(\C)CCC=C(C)C
inactive: all assays above

CO[C@@]1(NC(=O)CSC[C@@H](N)C(=O)O)C(=O)N2C(C(=O)O)=C(CSc3nnnn3C)CS[C@@H]21
inactive: all assays above

CCOC(=O)N1CCC(n2c(=O)[nH]c3cc(Cl)ccc32)CC1
inactive: all assays above

C#Cc1ccc(-c2ccccc2F)cc1
inactive: all assays above

O=C(c1cc(O)c(O)c(O)c1)c1ccc(O)c(O)c1O
inactive: all assays above

Nc1ccc(C(=O)N2CC3CC(CN(Cc4ccccc4)C3)C2)cc1
inactive: all assays above

COC(=O)c1cc(S(N)(=O)=O)ccc1OC
inactive: all assays above

CN1C(=O)c2ccccc2C1=O
inactive: all assays above

CCCCCCCC(=O)[O-].CCCCCCCC(=O)[O-].[Zn+2]
inactive: all assays above

COc1ccc(OC(=O)N(CC(=O)O)Cc2ccc(OCCc3nc(-c4ccccc4)oc3C)cc2)cc1
inactive: all assays above

O=[N+]([O-])c1nccn1CO[C@@H](CO)[C@H](O)CO
inactive: all assays above

COc1ccccc1OCC1CNC(=O)O1 (stereo not given)
inactive: all assays above

CN(CC1(C)CCCO1)S(=O)(=O)c1ccc(Cl)c(S(N)(=O)=O)c1 (stereo not given)
inactive: all assays above

CCN1C(=O)c2ccccc2C1Nc1ccc(OCCN2CCCCC2)cc1 (stereo not given)
inactive: all assays above

CCCCCN(CCCOC)C(=O)C(CCC(=O)O)NC(=O)c1ccc(Cl)c(Cl)c1 (stereo not given)
inactive: all assays above

Cc1cc(O)c2c(O)c3c(O)cccc3cc2c1
inactive: all assays above

COc1cc(S(N)(=O)=O)cc(C(=O)O)c1OC
inactive: all assays above

COC(=O)c1ccc(NC(C)=O)cc1OC
inactive: all assays above

CC(=O)/C=C/C=C1/C2CCC(C2)C1(C)C (stereo not given)
inactive: all assays above

OCCc1ccccc1
inactive: all assays above

O=C(O)Cn1cnnn1
inactive: all assays above

CC(=O)OCC[N+](C)(C)C
inactive: all assays above

c1ccc(C(O[C@H]2CCCN(CCc3ccc4c(c3)OCO4)C2)c2ccccc2)cc1
inactive: all assays above

CCN(CC)CC(=O)Nc1c(C)cccc1C(=O)OC
inactive: all assays above

COC(=O)CCCCC(CCSS/C(CCO)=C(\C)N(C=O)Cc1cnc(C)nc1N)SC(C)=O (stereo not given)
inactive: all assays above

Cc1oc(=O)oc1COC(=O)[C@@H]1N2C(=O)[C@@H](NC(=O)[C@H](N)c3ccccc3)[C@H]2SC1(C)C
inactive: all assays above

CC1(C)O[C@@H]2C[C@H]3[C@@H]4CCC5=CC(=O)C=C[C@]5(C)[C@@]4(F)[C@@H](O)C[C@]3(C)[C@]2(C(=O)CO)O1
inactive: all assays above

[O-][n+]1cccc(/C(Cl)=N/OC[C@@H](O)CN2CCCCC2)c1
inactive: all assays above

CC(=O)N[C@@H](CO)C(=O)N[C@@H](CC(=O)O)C(=O)N[C@@H](CCCCN)C(=O)N1CCC[C@H]1C(=O)O (Ac-SDKP-OH)
inactive: all assays above
